Inconclusive results are not listed. Activity calls are given as the source filed them. Unless noted, calls follow the shape of the dose curve; as a rule, active = well fitted curve in the direction sought with a large enough effect in the repeat runs; inconclusive = weak or mixed curves; inactive = no such curve, though single readings can be large; an effect the other way counts as inactive or inconclusive.
Legend:
[1] = qHTS assay to identify small molecule agonists of the vitamin D receptor (VDR) signaling pathway - cell viability counter screen (AID 743224); also: series mostly up to about 63 µM; % is scaled to controls: 0 for no effect and ±100 for the full control effect; nearly all actives have a fitted effect of over 50% in size
In short: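 Plated VDR-bla cells (4 h, 37C) received compound, incubated 16 h, then LiveBLAzer substrate 2 h RT; CellTiter-Glo added afterwards, luminescence read at 30 min.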

[2] = qHTS assay to identify small molecule antagonists of the vitamin D receptor (VDR) signaling pathway - cell viability counter screen (AID 743225); also: % is scaled to controls: 0 for no effect and ±100 for the full control effect; nearly all actives have a fitted effect of over 50% in size
In short: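 Same-well multiplex: following 16 h treatment of HEK 293T cells carrying a UAS-driven beta-lactamase reporter with compound and agonist (3 nM final), and a 2 h FRET substrate step, CellTiter-Glo was added and luminescence read after 30 min.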

[3] = qHTS assay to identify small molecule agonists of the NFkB signaling pathway - cell viability counter screen (AID 1159515; calls by dose curve; also: series mostly up to about 61 µM; % is scaled to controls: 0 for no effect and ±100 for the full control effect; nearly all actives have a fitted effect of over 55% in size)
In short: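 Using the same wells as the NFkB reporter read, ME-180 NFkB-bla cells given compounds for 5 hr were assessed for viability via CellTiter-Glo, with luminescence taken after a 30 min room-temperature incubation.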

[4] = qHTS assay to identify small molecule agonists of the endoplasmic reticulum stress response signaling pathway (AID 1159516; active = well fitted activation curve with a large enough effect in the signal ratio in the repeat runs, not every such curve was filed as active; the % refers to the signal ratio; also: % is scaled to controls: 0 for no effect and ±100 for the full control effect)
In short: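 An ESRE-bla HeLa cell assay: compounds were pin-transferred from DMSO onto overnight-plated cells and left 5 hr at 37 C. Substrate was then loaded for 2 hr at room temperature before reading fluorescence at 460 nm and 530 nm.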

[5] = qHTS assay to identify small molecule agonists of the endoplasmic reticulum stress response signaling pathway - cell viability counter screen (AID 1159517; calls by dose curve;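 also: HeLa cells carrying an ER stress response element beta-lactamase reporter; series mostly up to about 61 µM; % is scaled to controls: 0 for no effect and ±100 for the full control effect; nearly all actives have a fitted effect of over 50% in size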)
In short: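 Luminescence readout: CellTiter-Glo, 30 min RT, same wells as the ESRE-bla reporter read. HeLa ESRE-bla, 1,500 cells/well, o/n 37 C; cpd 5 hr 37 C/5% CO2.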

[6] = qHTS assay to identify small molecule antagonists of the retinoid-related orphan receptor gamma (ROR-gamma) signaling pathway - cell viability counter screen (AID 1159520); also: % is scaled to controls: 0 for no effect and ±100 for the full control effect; nearly all actives have a fitted effect of over 50% in size
In short: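 Tet-on ROR gamma CHO cells (1,000/well) were plated 4 hr, given compounds in DMSO for 2 hr at 37 C, then induced with 1 uM final doxycycline for 16 hr. Viability was read as ATP by CellTiter-Glo luminescence after 30 min.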

[7] = target: Nuclear receptor ROR-gamma (Homo sapiens) (UniProt P51449); experiment: qHTS assay to identify small molecule antagonists of the retinoid-related orphan receptor gamma (ROR-gamma) signaling pathway (AID 1159521)
In short: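 Inducible-expression reporter assay: doxycycline (1 uM final) switched on RORγ in CHO cells bearing a ROR response element-luciferase construct, with test compounds present from 2 h beforehand. Decreased luminescence after 16 h defined antagonist activity.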

[8] = qHTS assay to identify small molecule agonists of the AP-1 signaling pathway - cell viability counter screen (AID 1159525; calls by dose curve; also: nearly all actives have a fitted effect of over 55% in size)
In short: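 ME-180 AP-1-bla, 2500 cells/well, Opti-MEM + 0.5% dialyzed FBS; overnight 37 °C; cpd 15-pt titration, 5 h 37 °C; CellTiter-Glo 30 min RT; luminescence read; normalised to TOAB and DMSO controls.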

[9] = qHTS assay to identify small molecule agonists of the AP-1 signaling pathway (AID 1159526; calls by dose curve; also: % is scaled to controls: 0 for no effect and ±100 for the full control effect)
[10] = qHTS assay to identify small molecule agonists of the RXR signaling pathway - cell viability counter screen (AID 1159529)
In short: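 Counter screen: CellTiter-Glo luminescence. Cells: RXR-alpha-UAS-bla HEK 293T. Medium: 2% charcoal-stripped FBS. Treatment: 16 h, 37 C. Reagent incubation: 30 min, RT.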

[11] = qHTS assay to identify small molecule antagonists of the retinoid acid receptor (RAR) signaling pathway - cell viability counter screen (AID 1159551); also: % is scaled to controls: 0 for no effect and ±100 for the full control effect; nearly all actives have a fitted effect of over 35% in size
In short: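 Retinol-stimulated (1 uM final) C3RL4 cells, compound 6 h, 37 C; readout CellTiter-Glo luminescence (ATP) after 30 min RT incubation.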

[12] = qHTS assay to identify small molecule antagonists of the retinoic acid receptor (RAR) signaling pathway (AID 1159552)
In short: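 Antagonism of retinol-induced RARE reporter activity was measured in C3RL4 cells. Exposure to compounds and 1 uM final retinol lasted 6 hr at 37 C, with luminescence as endpoint.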

[13] = qHTS assay to identify small molecule agonists of the retinoic acid receptor (RAR) signaling pathway (AID 1159553); also: % is scaled to controls: 0 for no effect and ±100 for the full control effect
In short: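 Reporter readout comes from luciferase under RARE control in C3RL4 cells; compound exposure lasts 6 hr at 37 C in 5% CO2, and luminescence is recorded following a 30 min room-temperature incubation with reagent.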

[14] = qHTS assay to identify small molecule antagonists of the estrogen related receptor (ERR) signaling pathway from Tox21 library - cell viability counter screen (AID 1224834); also: % is scaled to controls: 0 for no effect and ±100 for the full control effect; nearly all actives have a fitted effect of over 30% in size
In short: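 After 17.5 h of compound exposure at 37 C, ERR cells are incubated with CellTiter-Fluor for 30 min and fluorescence intensity serves as the viability measure.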

[15] = target: Luciferin 4-monooxygenase (Photinus pyralis) (UniProt P08659); experiment: qHTS assay to identify small molecule inhibitors of firefly luciferase (AID 1224835); also: series mostly up to about 120 µM; % is scaled to controls: 0 for no effect and ±100 for the full control effect; nearly all actives have a fitted effect of over 25% in size
Chain of Luciferin 4-monooxygenase (Photinus pyralis) (P08659 whole entry, looked up): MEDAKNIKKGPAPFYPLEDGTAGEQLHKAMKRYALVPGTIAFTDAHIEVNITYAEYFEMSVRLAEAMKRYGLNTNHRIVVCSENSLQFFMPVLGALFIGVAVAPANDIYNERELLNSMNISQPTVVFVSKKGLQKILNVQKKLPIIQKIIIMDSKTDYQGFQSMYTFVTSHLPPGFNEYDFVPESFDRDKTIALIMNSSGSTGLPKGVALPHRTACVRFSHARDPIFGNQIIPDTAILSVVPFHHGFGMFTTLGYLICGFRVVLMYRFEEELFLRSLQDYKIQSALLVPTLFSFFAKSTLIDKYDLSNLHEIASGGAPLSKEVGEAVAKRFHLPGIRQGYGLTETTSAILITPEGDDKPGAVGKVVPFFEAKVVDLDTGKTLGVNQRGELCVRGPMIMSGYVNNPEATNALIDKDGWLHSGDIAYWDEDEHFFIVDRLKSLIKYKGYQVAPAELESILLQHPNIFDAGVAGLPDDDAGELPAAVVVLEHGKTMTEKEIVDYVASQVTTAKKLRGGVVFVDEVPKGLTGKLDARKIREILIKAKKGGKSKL
In short: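 Quantitative HTS format; KM concentrations of both substrates. Purified P. pyralis FLuc activity quantified from luminescence images.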

[16] = qHTS assay to identify small molecule agonists of the constitutive androstane receptor (CAR) signaling pathway - cell viability counter screen (AID 1224836); also: series mostly up to about 92 µM; % is scaled to controls: 0 for no effect and ±100 for the full control effect; nearly all actives have a fitted effect of over 45% in size
In short: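 Double-stable HepG2 hepatoma cells (hCAR plus CYP2B6-2.2kb) are treated for 23 h at 37 C with test compounds in 15-point concentration series. PK11195 at 0.75 uM final is co-added. Cell viability is quantified by CellTiter-Fluor.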

[17] = qHTS assay to identify small molecule antagonists of the constitutive androstane receptor (CAR) signaling pathway - cell viability counter screen (AID 1224837); also: series mostly up to about 92 µM; % is scaled to controls: 0 for no effect and ±100 for the full control effect; nearly all actives have a fitted effect of over 45% in size
In short: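 Counter screen run in HepG2-CYP2B6-hCAR cells: 4 hr settle, compound titration (15 concentrations) with 50 nM CITCO, 23 hr at 37 C/5% CO2, CellTiter-Fluor fluorescence.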

[18] = target: Retinoic acid receptor RXR-alpha (Homo sapiens) (UniProt P19793); experiment: qHTS assay to identify small molecule agonists of the RXR signaling pathway (AID 1159527; calls by dose curve; also: % is scaled to controls: 0 for no effect and ±100 for the full control effect; nearly all actives have a fitted effect of over 35% in size)
Chain of Retinoic acid receptor RXR-alpha (Homo sapiens) (P19793 whole entry, looked up): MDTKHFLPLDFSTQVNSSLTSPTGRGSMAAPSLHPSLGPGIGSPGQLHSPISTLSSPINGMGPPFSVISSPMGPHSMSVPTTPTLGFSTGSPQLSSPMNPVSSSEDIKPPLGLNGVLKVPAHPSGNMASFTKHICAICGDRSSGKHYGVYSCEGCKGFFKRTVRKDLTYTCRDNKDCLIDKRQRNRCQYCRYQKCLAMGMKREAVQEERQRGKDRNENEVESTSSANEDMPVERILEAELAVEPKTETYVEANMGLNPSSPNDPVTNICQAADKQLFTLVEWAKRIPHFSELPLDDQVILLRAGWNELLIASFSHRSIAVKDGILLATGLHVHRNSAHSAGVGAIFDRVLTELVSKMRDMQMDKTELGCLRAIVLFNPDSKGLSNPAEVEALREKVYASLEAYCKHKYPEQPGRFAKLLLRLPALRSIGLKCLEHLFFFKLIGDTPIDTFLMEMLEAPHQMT
In short: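 Compounds in DMSO were added to RXR-alpha-UAS-bla HEK 293T cells kept in 2% charcoal-stripped serum, and incubated 16 hr at 37 C with 5% CO2. Reporter signal came from a 2 hr B/G FRET substrate step.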

[19] = target: Nuclear receptor subfamily 1 group I member 3 (Homo sapiens) (UniProt Q14994); experiment: qHTS assay to identify small molecule antagonists of the constitutive androstane receptor (CAR) signaling pathway (AID 1224838);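 also: HepG2 cells stably expressing hCAR with CYP2B6 luciferase reporter stimulated by CITCO; % is scaled to controls: 0 for no effect and ±100 for the full control effect; nearly all actives have a fitted effect of over 40% in size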
Chain of Nuclear receptor subfamily 1 group I member 3 (Homo sapiens) (Q14994 whole entry, looked up): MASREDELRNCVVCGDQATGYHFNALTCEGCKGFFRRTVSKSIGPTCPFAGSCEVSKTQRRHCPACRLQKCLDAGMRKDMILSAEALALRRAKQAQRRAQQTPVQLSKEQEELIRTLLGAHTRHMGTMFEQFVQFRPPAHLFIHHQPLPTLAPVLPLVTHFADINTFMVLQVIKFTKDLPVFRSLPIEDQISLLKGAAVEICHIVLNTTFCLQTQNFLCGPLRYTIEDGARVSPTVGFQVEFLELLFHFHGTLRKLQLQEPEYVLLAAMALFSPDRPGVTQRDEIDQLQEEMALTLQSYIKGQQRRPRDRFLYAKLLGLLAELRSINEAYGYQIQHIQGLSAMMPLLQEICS
In short: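 Cell line: HepG2 double-stable for hCAR and CYP2B6-2.2kb reporter. Agonist: CITCO, 50 nM final. Compounds: 15 concentrations, 24 h, 37 C. Detection: ONE-Glo luminescence.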

[20] = target: Nuclear receptor subfamily 1 group I member 3 (Homo sapiens) (UniProt Q14994); experiment: qHTS assay to identify small molecule agonists of the constitutive androstane receptor (CAR) signaling pathway (AID 1224839);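 also: HepG2 cells stably carrying human CAR and a CYP2B6 luciferase reporter; series mostly up to about 92 µM; % is scaled to controls: 0 for no effect and ±100 for the full control effect; nearly all actives have a fitted effect of over 15% in size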
In short: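 Readout: firefly luciferase luminescence via ONE-Glo. System: HepG2 double-stable for hCAR and CYP2B6-2.2kb. Conditions: 15-point compound titration, PK11195 at 0.75 uM final, 24 h incubation.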

BrCCOc1ccccc1
inactive: outcome [1] | outcome [2] | outcome [3] | Potency [4] | outcome [5] | outcome [6] | outcome [7] | outcome [8] | Potency [9] | Potency [10] | outcome [11] | outcome [12] | Potency [13] | outcome [14] | Potency [15] | outcome [16] | outcome [17]

N=C(N)N1CCc2ccccc2C1
inactive: activity change, negative = cytotoxicity [1] -1.18% [at 5.95 µM] | activity, negative = cytotoxic [3] 6.23% [at 6.95 µM] | activation [4] 1.42% [at 6.95 µM] | activity change, negative = cytotoxicity [5] 3.62% [at 6.95 µM] | activity, negative = cytotoxicity [6] 7.51% [at 8.39 µM] | activity change, negative = inhibition [7] -0.777% [at 8.39 µM] | viability change, negative = cytotoxic [8] 6.37% [at 6.97 µM] | activation [9] -0.863% [at 6.97 µM] | activity change, negative = cytotoxicity [10] 2.64% [at 6.97 µM] | activity change, negative = cytotoxicity [11] -0.951% [at 8.39 µM] | activity, negative = inhibition [12] -2.43% [at 8.39 µM] | activation [13] -0.224% [at 8.36 µM] | viability change, negative = cytotoxic [14] 2.84% [at 8.39 µM] | activity change, negative = inhibition [15] -2.87% [at 10.5 µM] | viability change, negative = cytotoxic [16] -1.33% [at 8.39 µM] | activity change, negative = cytotoxicity [17] 1.11% [at 8.39 µM]

CCCCN(CCCC)CCCCCCN(CCCC)CCCC
inactive: outcome [2] | outcome [3] | Potency [4] | outcome [5] | outcome [6] | outcome [7] | outcome [8] | Potency [9] | Potency [18] | outcome [11] | outcome [12] | Potency [13] | Potency [15] | outcome [16] | outcome [17] | outcome [19] | Potency [20]

C[C@H]1COc2c(C3(N)CC3)c(F)cc3c(=O)c(C(=O)O)cn1c23
inactive: outcome [1] | outcome [2] | outcome [3] | Potency [4] | outcome [5] | outcome [6] | outcome [7] | outcome [8] | Potency [9] | Potency [10] | outcome [11] | outcome [12] | Potency [13] | outcome [14] | Potency [15] | outcome [16] | outcome [19] | Potency [20]

CN(C)CCc1c[nH]c2ccc(CS(=O)(=O)N3CCCC3)cc12
inactive: outcome [1] | outcome [2] | outcome [3] | Potency [4] | outcome [5] | outcome [6] | outcome [7] | outcome [8] | Potency [9] | Potency [18] | outcome [11] | outcome [12] | Potency [13] | Potency [15] | outcome [16] | outcome [17] | Potency [20]

N[C@H]1C(O)O[C@H](CO)[C@@H](O)[C@@H]1O (some centres not stated)
inactive: outcome [1] | outcome [2] | outcome [3] | Potency [4] | outcome [5] | outcome [6] | outcome [7] | outcome [8] | Potency [9] | Potency [10] | outcome [11] | outcome [12] | Potency [13] | Potency [15] | outcome [16] | outcome [17] | outcome [19] | Potency [20]

N=C(N)N
inactive: outcome [2] | outcome [3] | Potency [4] | outcome [5] | outcome [6] | outcome [7] | outcome [8] | Potency [9] | Potency [10] | outcome [11] | outcome [12] | Potency [13] | Potency [15] | outcome [16] | outcome [17] | outcome [19] | Potency [20]

Nc1ccc(C(=O)NCC(=O)O)cc1
inactive: outcome [1] | outcome [2] | outcome [3] | Potency [4] | outcome [5] | outcome [6] | outcome [7] | outcome [8] | Potency [9] | Potency [18] | outcome [11] | outcome [12] | Potency [13] | outcome [14] | Potency [15] | outcome [16] | outcome [17]

CN(C)CCc1c[nH]c2ccc(C[C@H]3COC(=O)N3)cc12
inactive: outcome [1] | outcome [2] | outcome [3] | Potency [4] | outcome [5] | outcome [6] | outcome [7] | outcome [8] | Potency [9] | Potency [18] | outcome [11] | outcome [12] | Potency [13] | outcome [14] | Potency [15] | outcome [16] | outcome [17]

O=C(CCBr)N1CCN(C(=O)CCBr)CC1
inactive: outcome [1] | outcome [2] | outcome [3] | Potency [4] | outcome [5] | outcome [6] | outcome [7] | outcome [8] | Potency [9] | Potency [10] | outcome [11] | outcome [12] | Potency [13] | outcome [14] | Potency [15] | outcome [16] | outcome [17]

Cc1ccc(S(=O)(=O)NC(=O)NN2CC3CCCC3C2)cc1 (configuration not stated)
inactive: outcome [1] | outcome [2] | outcome [3] | Potency [4] | outcome [5] | outcome [6] | outcome [7] | outcome [8] | Potency [9] | outcome [11] | outcome [12] | Potency [13] | outcome [14] | Potency [15] | outcome [16] | outcome [17] | outcome [19] | Potency [20]

Cc1cc(=O)oc2cc(O[C@@H]3SC[C@@H](O)[C@H](O)[C@H]3O)ccc12
inactive: outcome [1] | outcome [2] | outcome [3] | Potency [4] | outcome [5] | outcome [6] | outcome [7] | outcome [8] | Potency [9] | outcome [11] | outcome [12] | Potency [13] | outcome [14] | Potency [15] | outcome [16] | outcome [17]

C=CCCCCCCCCOC(C)=O
inactive: outcome [1] | outcome [2] | outcome [3] | Potency [4] | outcome [5] | outcome [6] | outcome [7] | outcome [8] | Potency [9] | outcome [11] | outcome [12] | Potency [13] | Potency [15] | outcome [16] | outcome [17]

COc1cnc(NS(=O)(=O)c2ccc(N)cc2)nc1
inactive: outcome [1] | outcome [2] | outcome [3] | Potency [4] | outcome [5] | outcome [7] | outcome [8] | Potency [9] | outcome [11] | outcome [12] | Potency [13] | outcome [14] | Potency [15] | outcome [16] | outcome [17] | Potency [20]

CCCCCCCCCCCCCCBr
inactive: outcome [1] | outcome [2] | outcome [3] | Potency [4] | outcome [5] | outcome [7] | outcome [8] | Potency [9] | Potency [18] | Potency [10] | outcome [11] | outcome [12] | Potency [13] | outcome [14] | Potency [15] | outcome [16] | outcome [17]

C=CCN(CC=C)CC=C
inactive: outcome [1] | outcome [2] | outcome [3] | Potency [4] | outcome [5] | outcome [7] | outcome [8] | Potency [9] | Potency [18] | Potency [10] | outcome [11] | outcome [12] | Potency [13] | outcome [14] | Potency [15] | outcome [16] | outcome [17] | outcome [19] | Potency [20]

From PubChem BioAssay (Tox21)
